According to PubChem BioAssay AID1508600 (Functional Genomics Laboratory (NCATS/FGL), 2020):
Among all 53,000 sequences or so, about 3,700 (7%) were called active. Many of the other results were omitted from the sample, so actives are more common in it than they were. A number with no mark means an inactive call.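 How the source made its calls: active means gene knockdowns whose robust z-score for IL-1 alpha signal is at least 2 or at most -2, so actives lie on both sides; inactive means the rest.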

Assay: Components of the Cytosolic LPS Sensing Pathway: Gene Identification via Genome-wide siRNA Screen;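 further: robust z of the log signal after scaling to non-targeting control siRNA wells of the plate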
Settings: RAW264.7 macrophages, IL-1a HTRF, actives lie on both sides, screened at 100 nM (by protocol), cells primed 5 h with Pam3CSK4 first
Summary of the method: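 Three distinct siRNAs per gene were tested singly at 100 nM in RAW264.7 macrophages. Following Pam3CSK4 priming and 24 hour LipidA transfection, IL-1a secretion was read by HTRF.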

Row | Sequence | z-score
1 | CGGGACUAUUAUUACUCCATT against Ap2m1 | -1.22
2 | GGUUCCUGGGAACCUAAGUTT against Med25 | 2.02 (active)
3 | CGGUGAAGACUAUCAUGGUTT against Tln1 | -0.791
4 | GCAUCGUGCAGAAUUUUGCTT against Ephb1 | -1.04
5 | CCUUGAAAAGUCUAAACGUTT against Tmod2 | 0.375
6 | CGAGAUUGUGCUGAUAGAGTT against Nptx2 | 0.533
7 | GGGCCUUCAAAAAACUGCCTT against Eva1b | 1.75
8 | GCCAACGCAGCAAAAGCUCTT against Rsrp1 | 0.0495
9 | GCCGUAGAUUUCCUUGAGUTT against Isca1 | -0.0435
10 | GCCUAAAAAGAGUGGGUCATT against Mllt1 | -2.73 (active)
11 | GGAAUCAAACUGGAUUGAUTT against Pi4k2b | 2.01 (active)
12 | CCUGGUAUAUUACCGCUUCTT against P3h4 | 0.519
13 | GGCUUUGUAGAAAAUUCAUTT against Polr2a | -2.15 (active)
14 | CGGAAUAUAGAAUGAAACCTT against Cd200r3 | 0.731
15 | GGUGAAGCCAGUUUCUUUATT against Traf3ip2 | 0.107
16 | CGACUACCACACGUGGAAUTT against Hvcn1 | 1.36
17 | GCUCUAUGAGAGUAUAUUATT against Tamm41 | -0.495
18 | GGGAAUAUGUCUUGUGAUATT against Ddo | 0.141
19 | GCGAUAUGCAGAGAAGCGGTT against Prpf8 | -1.63
20 | CGAAAAUCUUCUGGCUCACTT against Llgl2 | -0.922
21 | GGCACUGCUAUUAACUACATT against 4933414I15Rik | -0.906
22 | GCAAAACCCAACAACUCUGTT against Lig3 | 1.05

Row | Sequence | z-score
23 | CGACAACACAGUUAUUAUUTT against Pld1 | 0.338
24 | CCCAUCAAUGCUGUUAAUUTT against Entpd5 | 0.128
25 | GGCUGGUGCUGAAUAUCUUTT against Bnip5 | 0.507
26 | GGCAGAACUACUUUUAUAGTT against Cldn17 | 0.436
27 | GAGGUUUGGCAGAAGUGCATT against Npff | -1.95
28 | GCCCAUUGUUACCUUGUACTT against Klb | -2.06 (active)
29 | GGAGAUUUAAACAGCUAGGTT against Gmip | -0.418
30 | GGUACUUGUACUAAUCGCUTT against Lpcat2 | 0.683
31 | CCGUCUAUUAGUGAAGAUGTT against Pex1 | 0.0157
32 | CCAGAAGUGAUCGCCUCUUTT against Zfp300 | 1.16
33 | GCCAUUACCCGGUAUAUGATT against Sesn1 | -1.96
34 | GGAGGAAAAGUAGGUUUGCTT against Peli1 | -0.531
35 | GGUCAAGUCAAGAGUGAGATT against BC048562 | 0.2
36 | CGGACUAUUGGAGACCAACTT against Gpsm2 | 2.16 (active)
37 | CCCUCCACAGAUGAACACCTT against Lgals4 | -2.02 (active)
38 | GGGAGGAGAGGACAAAUUATT against Ywhae | 1.66
39 | GGCAUGGAAUCUGUUGUACTT against Olfr603 | 2.45 (active)
40 | GGACUACGUAUUUUCCCUGTT against Cyc1 | -0.39
41 | CCUACAGAUAGGUAUGUAGTT against Exo1 | -2.07 (active)
42 | GGUCAAACUUCAAUAGACATT against Zkscan6 | 2.01 (active)
43 | GAAAUUUCCUAGAUGACUCTT against Vmn1r199 | -0.447
44 | GGUCAGAGGUCGACCUAUUTT against Oas1h | -2.18 (active)

Row | Sequence | z-score
45 | CGAAAAGGUGUGGCCAUCATT against Eif4a3 | -0.664
46 | GGCCAGAGGACUAUGUUAUTT against C1s2 | 1.24
47 | GGCACAACAUCAUCUGUCUTT against Psmd9 | -2.05 (active)
48 | GCAGAAACGAUUGUACCAUTT against Ar | 1.37
49 | GGCAUCUUAUGGCCUAAAATT against Rnf31 | -1.08
50 | GCCAAGCAUAAUCUAAUGATT against Prpf4b | 0.851
51 | CGGAGCCAAAUACGAAGGGTT against Jph3 | -0.548
52 | GGACUUGAAAUUAGCAAAATT against Arhgef3 | -0.0218
53 | GGAGCAAGGCUACAUUUUUTT against Itih3 | 1.36
54 | GGAUGAGGAAAACUUCCAGTT against Mup5 | 2.61 (active)
55 | GAGAGGGCAUAAUGGUUUUTT against H3c3 | 4.58 (active)
56 | GCUGAAGCAUACAUUUGUGTT against Tas2r137 | -0.226
57 | GCAAAAGACCAUCUGAGUGTT against Adig | 0.375
58 | GCCAGCAACCCUCUUCGUUTT against Foxo6 | 0.142
59 | CCUGAAAGAUGCUCUCUAUTT against Inpp4b | 4.27 (active)
60 | GGUUCAGAUCCCUAAAAUATT against Ago4 | -0.557
61 | GGUAUCCACUGUGCCAACCTT against Ush2a | -0.343
62 | GCAAACUCGGACUUUCAAATT against Lamtor3 | 0.443
63 | GGAGAAGCGGCAAAUGGAATT against Fam32a | 0.429
64 | GGCACACUCACUCCUUUGATT against Mis18bp1 | 0.145
65 | GCUGGGAGUAAAAUUGACUTT against Cenpj | -0.65
66 | GGUGGACUACUCACGAUUCTT against Kcnj4 | 0.867

Row | Sequence | z-score
67 | GCAAAACUUGACUACCGCCTT against Bzw1 | 2.08 (active)
68 | CGGGAACAUAUCAGACUAATT against Mcm3ap | -0.844
69 | GCCAGUGGUAGCGAUAUGATT against Zscan4c | -0.263
70 | GGUAUAUCGCCUAAUCACUTT against Chd6 | -0.885
71 | CCUAGCAUGUUUCUUGCUATT against Rnft2 | 0.46
72 | GGCUCCAAGCACUAAAUAATT against B130024G19Rik | 0.168
73 | GCUAACUGCACUCCGAGAUTT against Asap1 | -0.266
74 | GGAAGAAAACAGCGAUUUGTT against Ppp1r15a | -0.447
75 | GAGAGAGACAAUCCUGAAGTT against Klra22 | -0.0539
76 | CGGAUUAGUAUAAAUGUAGTT against Prss16 | -0.109
77 | GGUGUUGUAAAAUUCCUCATT against Ncoa7 | -2.08 (active)
78 | CCCAAUGACAAUAAAGACCTT against Mmp25 | -0.936
79 | GCGAUUGAAGUCUCAGGGATT against Nrde2 | -1.03
80 | GGACAGUUUAAGGACAACATT against Morn2 | 0.18
81 | CCUUCUACCUCACCUUACGTT against Tmem186 | -1.23
82 | GGACUAUCCAGGAAUCGUGTT against Ergic3 | 0.713
83 | GGAUAACAGUAAAUGGCUUTT against Zkscan8 | 0.152
84 | GGAACUUUCCUUUUUUGUCTT against Serpinb5 | 0.889
85 | GGAAAAAAUUAAAGAGCACTT against Gmcl1 | 2.15 (active)
86 | GCCACCUCCUACCAAAUGUTT against Sprr4 | -1
87 | GUUACUGCGUGGACUGUGUTT against C730034F03Rik | -0.0785
88 | GGGAAUAGCAAAUAAAGCATT against Lztr1 | -0.674

Row | Sequence | z-score
89 | GCAAAAGCUAAUAAACUUGTT against Acox2 | 0.921
90 | GGAGUUUGACUCAAUAUCATT against Napb | 1.24
91 | CCUACUUCCGAGGUUUCUUTT against Ifnz | -0.493
92 | GGUCAUUGAUCUCAGCAACTT against Optc | -0.427
93 | GGCUGUUCCAGAGAUUGUGTT against Mela | -0.29
94 | GGAGGUGAAGCUUCGAAUGTT against Slc25a10 | 0.052
95 | GGCUAUGGAAAAAGAUAUGTT against Il21r | -1.02
96 | GGAAAAUUGGACCAAUUUCTT against Ric3 | -0.339
97 | GCGUGGAUUACAUUUCUCUTT against Depdc1a | 0.392
98 | GGAAAAUUACAGAAUUGGATT against Dnali1 | 0.323
99 | CGGAACAUGGAGUUUAAGCTT against Slfnl1 | 2.3 (active)
100 | GGCAUACCCAAAAAUAGAATT against Eif1a | 0.139
101 | GGAAGAUGACAACUUAUCUTT against Abcc8 | -0.854
102 | GCAGUGUAUAGGUGUACAATT against Krt2 | 3 (active)
103 | CCGUGUAAGGUGUGGAGUGTT against Mcat | -2.27 (active)
104 | GCCAUUAAGAUCGCUUACUTT against Selenop | -0.432
105 | GGAUUUUGUUCUUCAUCCATT against Nedd4 | -0.142
106 | GGCAAGAAAGAAAGGCCAATT against Rps23 | 0.00872
107 | GGCUGUGACUAUGUUGUGCTT against Top3b | -2.15 (active)
108 | GCACAUACAGCUUAACAAATT against Nktr | 1.27
